The subject of assay [1] is Wnt5a (protein binding on small-molecule microarray). Put plainly: small molecules binding Wnt5a protein – biophysical, small-molecule microarray, 635/667 nm fluorescence, primary screen (AID 1142).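 Note: fluorescence read at 667 nm with signal to noise per printed feature.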 Particulars: 635 nm fluorescence, higher = more signal.
A short description of assay [2]: ATP-based viability of Huh7 replicon cells – cell-based, CellTiter-Glo luminescence, basal, 48 h, cytotoxicity control for HCV replication inhibitor project, primary screen (AID 1143).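 Note: Huh7 hepatoma cells carrying a hepatitis C replication reporter with no stimulus; test concentration not given here.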 Particulars: higher = more signal, called active from +8 up or from −8 down.
The nature of assay [3]: Pseudomonas biofilm growth suppression – PAO1 strain, BacTiter-Glo luminescence, LB-PBS, primary screen (AID 1144). The following applies: P. aeruginosa PAO1 biofilm, 12 h, higher = more signal.
A short description of assay [4]: basal CRE-LacZ reporter activity in PC12 – cell-based, unstimulated, primary screen (AID 1145). Particulars: no forskolin, luminescence, 4.5 h, higher = more signal, called active from +8 up or from −8 down.
Assay [5] in a line: forskolin-driven CRE-LacZ activity in PC12 – cell-based, CRE-LacZ reporter, forskolin-stimulated, primary screen (AID 1146).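 Note: PC12 cells with 6xCRE LacZ reporter stimulated by forskolin 10 µM; beta-galactosidase reporter signal reflecting CREB driven transcription.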 The following applies: luminescence, 4.5 h, higher = more signal, called active from +8 up or from −8 down.
In assay [6] the target is Streptavidin (Streptomyces avidinii) (UniProt P22629). As to the kind of experiment: compounds binding control protein streptavidin – biophysical, small-molecule microarray, 635/667 nm fluorescence, artefact control for SMM compound annotation, primary screen (AID 1147).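 Note: signal reflects streptavidin binding to arrayed compounds as a control protein.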 The following applies: higher = more signal.
A short description of assay [7]: probe aInhba binding on compound microarray – biochemical, small-molecule microarray, 635/667 nm fluorescence, primary screen (AID 1148).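 Note: score merges 667nm spot fluorescence with signal-to-noise for antibody binding to printed compounds.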 The following applies: higher = more signal.
Assay [8] deals with Torsin-1A (Homo sapiens) (UniProt O14656). As to the kind of experiment: TOR1A wild-type binding on microarray – cell lysate, small-molecule microarray, lysate, 635/667 nm, primary screen (AID 1149). Particulars: COS7 hTOR1A-WT lysate, 635 nm fluorescence, higher = more signal.
The target is the same in assay [9]. Put plainly: torsin A mutant lysate binding on microarrays – cell lysate, small-molecule microarray, COS7 lysate, 635/667 nm fluorescence, primary screen (AID 1150).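 Note: score pools 667 nm emission and signal to noise measuring lysate protein binding.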 The following applies: COS7 hTOR1A mutant lysate, 635 nm fluorescence, higher = more signal.
Assay [10] concerns Sonic hedgehog protein (Shh). Put plainly: Sonic hedgehog microarray binding compounds – biochemical, small-molecule microarray, 635/667 nm fluorescence, primary screen (AID 1151).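 Note: Shh protein binding to compounds spotted on small-molecule microarray slides; score combines spot fluorescence intensity with signal-to-noise across triplicate slides.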 Particulars: 635 nm fluorescence, higher = more signal.
Assay [11] can be described thus: optical density shifts of acrAB sulA E. coli – strain DRC41, OD650, 48 h, E. coli filamentation inducer project, primary screen (AID 1152).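 Note: E. coli MC1000 strain DRC41 lacking acrAB efflux pump and sulA.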 The following applies: higher = more signal, called active from +8 up or from −8 down.
The nature of assay [12]: probe aLefty1 binding on compound microarray – biochemical, small-molecule microarray, 635/667 nm fluorescence, primary screen (AID 1153).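 Note: score merges spot fluorescence with signal-to-noise ratio from the scanned slide images.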 Particulars: higher = more signal.
Assay [13] can be described thus: plasmodial surface anion channel blockers, osmotic lysis – cell-based, P. falciparum Indochina, OD700, 1 h, primary screen (AID 1154). The following applies: P. falciparum Indochina infected RBC osmotic lysis, higher = more signal, called active from +8 up or from −8 down.
Assay [14] in a line: plasmodial surface anion channel blockers, osmotic lysis – cell-based, P. falciparum Indochina, OD700, 2 h, primary screen (AID 1155).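 Note: lysis reports solute entry through the parasite surface anion channel PSAC.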 The following applies: P. falciparum Indochina infected erythrocytes, higher = more signal, called active from +8 up or from −8 down.
The nature of assay [15]: changes in parasitized red cell lysis, either direction – P. falciparum Indochina, OD700, 3 h, PSAC antagonist project, primary screen (AID 1156). The following applies: P. falciparum-infected erythrocytes, osmotic lysis, higher = more signal, called active from +8 up or from −8 down.
Assay [16] in a line: plasmodial surface anion channel blockers, osmotic lysis – cell-based, P. falciparum Indochina, OD700, 18 h, primary screen (AID 1157). The following applies: P. falciparum Indochina infected erythrocytes, osmotic lysis OD700, 18 h; higher = more signal, called active from +8 up or from −8 down.
Assay [17] is described as follows: S6 kinase pathway phospho-S6 level changes – cell-based, A549, cytoblot, luminescence, serum-stimulated, primary screen (AID 1158).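 Note: serum-stimulated A549 lung adenocarcinoma cells; signal is phosphorylated S6 detected by cytoblot immunostaining with HRP secondary.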 Particulars: 5 h, higher = more signal.
Assay [18] deals with NADPH oxidase 2 (Homo sapiens) (UniProt P04839). As to the kind of experiment: compounds shifting NOX2 Amplex Red fluorescence – cell-based, HEK293-NOX2, PMA-stimulated, NOX inhibitor project, primary screen (AID 1159). Note: test concentration not given here. The following applies: 45 min, higher = more signal, called active from +8 up or from −8 down.
Assay [19] concerns the target NADPH oxidase 4 (Homo sapiens) (UniProt Q9NPH5). Put plainly: compounds shifting NOX4 Amplex Red fluorescence – cell-based, HEK293-NOX4, tetracycline-induced, NOX inhibitor project, primary screen (AID 1160). The following applies: HEK293-NOX4, Amplex Red H2O2 fluorescence, 45 min; higher = more signal, called active from +8 up or from −8 down.
In assay [20] the target is NADPH oxidase 5 (Homo sapiens) (UniProt Q96PH1). As to the kind of experiment: compounds shifting NOX5 Amplex Red fluorescence – cell-based, HEK293-NOX5, NOX inhibitor project, primary screen (AID 1161). Particulars: HEK293-NOX5, ionomycin, 45 min, higher = more signal.

Structures are written as SMILES. Active and inactive are the calls of the source. Unless noted, the rule behind the calls is not given here.

8 compounds from PubChem BioAssay can be followed below.

Chain of NADPH oxidase 4 (Homo sapiens) (Q9NPH5 whole entry, looked up): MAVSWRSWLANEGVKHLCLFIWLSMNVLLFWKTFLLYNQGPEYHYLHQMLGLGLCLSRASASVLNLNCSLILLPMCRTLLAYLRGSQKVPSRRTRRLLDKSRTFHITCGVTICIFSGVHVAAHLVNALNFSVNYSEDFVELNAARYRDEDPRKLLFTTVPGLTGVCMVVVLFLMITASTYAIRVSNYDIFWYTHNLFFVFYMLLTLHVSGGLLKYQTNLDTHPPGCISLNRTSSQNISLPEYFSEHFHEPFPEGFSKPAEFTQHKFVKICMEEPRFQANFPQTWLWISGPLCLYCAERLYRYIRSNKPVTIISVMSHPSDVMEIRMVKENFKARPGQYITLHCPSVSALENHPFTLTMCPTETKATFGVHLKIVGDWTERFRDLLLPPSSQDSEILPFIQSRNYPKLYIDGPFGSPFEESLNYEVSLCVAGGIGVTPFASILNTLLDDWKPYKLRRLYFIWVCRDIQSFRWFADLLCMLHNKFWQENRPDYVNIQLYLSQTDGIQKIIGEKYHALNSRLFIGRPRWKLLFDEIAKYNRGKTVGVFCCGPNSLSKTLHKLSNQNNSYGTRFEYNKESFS
Chain of NADPH oxidase 2 (Homo sapiens) (P04839 whole entry, looked up): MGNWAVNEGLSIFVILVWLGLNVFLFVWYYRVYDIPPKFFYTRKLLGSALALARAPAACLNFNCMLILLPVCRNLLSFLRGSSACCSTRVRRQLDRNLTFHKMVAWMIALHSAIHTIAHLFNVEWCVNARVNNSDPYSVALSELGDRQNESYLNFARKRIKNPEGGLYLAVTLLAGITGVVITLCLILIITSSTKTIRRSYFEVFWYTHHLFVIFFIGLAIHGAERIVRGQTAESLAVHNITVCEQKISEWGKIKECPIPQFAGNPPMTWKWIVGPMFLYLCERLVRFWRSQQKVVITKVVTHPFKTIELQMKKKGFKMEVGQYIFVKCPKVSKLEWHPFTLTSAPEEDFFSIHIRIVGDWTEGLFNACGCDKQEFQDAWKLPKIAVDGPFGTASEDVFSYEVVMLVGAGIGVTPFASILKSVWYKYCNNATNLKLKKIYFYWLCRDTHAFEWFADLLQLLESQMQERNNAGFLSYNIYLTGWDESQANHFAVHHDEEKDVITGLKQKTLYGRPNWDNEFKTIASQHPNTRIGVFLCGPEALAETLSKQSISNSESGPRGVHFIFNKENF
Chain of Torsin-1A (Homo sapiens) (O14656 whole entry, looked up): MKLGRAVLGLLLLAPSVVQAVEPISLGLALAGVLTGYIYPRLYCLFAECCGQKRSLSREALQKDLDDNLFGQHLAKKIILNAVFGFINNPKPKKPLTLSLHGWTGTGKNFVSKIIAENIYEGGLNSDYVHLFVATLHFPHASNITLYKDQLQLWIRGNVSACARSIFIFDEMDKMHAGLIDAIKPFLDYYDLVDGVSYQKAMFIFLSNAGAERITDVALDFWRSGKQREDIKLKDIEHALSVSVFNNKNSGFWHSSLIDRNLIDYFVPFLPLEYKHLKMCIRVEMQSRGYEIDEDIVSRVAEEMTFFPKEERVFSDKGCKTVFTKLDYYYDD
Chain of NADPH oxidase 5 (Homo sapiens) (Q96PH1 whole entry, looked up): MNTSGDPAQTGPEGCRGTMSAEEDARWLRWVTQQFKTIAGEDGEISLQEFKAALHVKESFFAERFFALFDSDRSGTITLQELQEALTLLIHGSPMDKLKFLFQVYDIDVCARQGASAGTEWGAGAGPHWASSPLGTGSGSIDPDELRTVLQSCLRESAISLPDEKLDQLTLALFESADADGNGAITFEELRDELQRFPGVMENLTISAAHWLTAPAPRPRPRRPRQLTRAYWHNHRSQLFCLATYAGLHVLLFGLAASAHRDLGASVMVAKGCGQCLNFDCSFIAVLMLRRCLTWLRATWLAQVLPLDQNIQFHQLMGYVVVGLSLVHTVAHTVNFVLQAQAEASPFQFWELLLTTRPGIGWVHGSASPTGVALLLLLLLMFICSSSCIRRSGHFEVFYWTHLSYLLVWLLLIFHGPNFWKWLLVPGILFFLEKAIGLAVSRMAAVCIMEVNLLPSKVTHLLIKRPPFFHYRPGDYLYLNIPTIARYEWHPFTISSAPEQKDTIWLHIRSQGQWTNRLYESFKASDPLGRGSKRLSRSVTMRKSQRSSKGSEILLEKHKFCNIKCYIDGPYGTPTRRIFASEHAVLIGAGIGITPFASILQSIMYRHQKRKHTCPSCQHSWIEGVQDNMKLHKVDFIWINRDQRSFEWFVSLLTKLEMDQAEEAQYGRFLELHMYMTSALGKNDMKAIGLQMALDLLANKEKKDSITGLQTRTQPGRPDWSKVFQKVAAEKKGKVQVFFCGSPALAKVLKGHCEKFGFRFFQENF
Chain of Streptavidin (Streptomyces avidinii) (P22629 whole entry, looked up): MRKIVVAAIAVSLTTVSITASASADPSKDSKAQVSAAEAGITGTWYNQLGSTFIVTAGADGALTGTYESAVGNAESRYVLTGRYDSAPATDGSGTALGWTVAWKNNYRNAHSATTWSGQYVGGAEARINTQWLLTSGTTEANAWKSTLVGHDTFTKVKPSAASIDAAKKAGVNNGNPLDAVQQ

In the case of `COc1ccc(C#Cc2ccc3c(c2)[C@]2(C(=O)N3)[C@H](C(N)=O)[C@H]3C(=O)O[C@H](c4ccccc4)[C@H](c4ccccc4)N3[C@@H]2c2ccc(O)cc2)cc1`, the composite z-score in [1] was 0.138; in assay [6], 0.214; in assay [7] it was -0.128; with Torsin-1A (Homo sapiens) [8], 0.369; with Torsin-1A (Homo sapiens) [9], 1.03; in assay [10], 0.794. The composite z-score in assay [12] was -0.131. In addition, the z-score is -4.69 (inactive) in assay [2]; -0.755 (inactive) in assay [3]; -0.465 (inactive) in assay [4]; -0.332 (inactive) in assay [5]; -0.203 (inactive) in assay [11]; 3.46 (inactive) in assay [13]. The z-score in [14] was 1.63 (inactive); in assay [15], 0.0128 (inactive); in [16], 1.23 (inactive); in [17], 0.0535; in assay [18], 0.945 (inactive); in [19], 0.346 (inactive). For the same compound, the z-score in [20] was -1.04.
`COc1ccc([Si](C)(C)[C@@H]2[C@@H](CCO)O[C@]3(C(=O)N(Cc4ccccc4)c4ccc(N5CCCCC5=O)cc43)[C@H]2C)cc1`: the composite z-score was 0.271 in assay [1]; 0.583 in [6]; 0.0446 in assay [7]; -0.121 in the assay with Torsin-1A (Homo sapiens) [8]; 0.198 in the assay with Torsin-1A (Homo sapiens) [9]; 1.44 in assay [10]. Further, in assay [12], the composite z-score was found to be 0.0984. Also, the z-score is -8.08 (active) in assay [2]; -0.119 (inactive) in [3]; 8.84 (active) in [4]; -0.94 (inactive) in assay [5]; 2.13 (inactive) in assay [11]; 3.59 (inactive) in assay [13]. The z-score in assay [14] is 1.19 (inactive); in [15] it was -0.121 (inactive); in [16], 0.231 (inactive); in assay [17] it was 0.863; in assay [18] it was -0.421 (inactive); in assay [19], -0.278 (inactive). Also, in assay [20], the z-score came to 1.37.
On to `CC(C)(C)OC(=O)CC[C@]1(C(=O)O)COC(c2ccc(OCCCO)cc2)=N1`, for which the composite z-score in assay [1] was -0.0943; in assay [6], 0.142; in assay [7] it was -0.0589; with Torsin-1A (Homo sapiens) [8], 0.676; with Torsin-1A (Homo sapiens) [9], 1.08; in assay [10], -2.07. This compound displayed a composite z-score in assay [12] of 0.126. In addition, the z-score was 0.61 (inactive) in [2]; 0.178 (inactive) in [3]; 0.694 (inactive) in assay [4]; 0.506 (inactive) in assay [5]; -0.283 (inactive) in assay [11]; 2.54 (inactive) in assay [13]. The z-score is -0.0827 (inactive) in assay [14]; 0.091 (inactive) in assay [15]; 0.0515 (inactive) in assay [16]; -0.426 in [17]; 0.0212 (inactive) in assay [18]; 0.624 (inactive) in assay [19]. Moreover, the z-score in assay [20] came out at 0.487.
Regarding `C=CCN1C(=O)[C@@]2(O[C@@H](CCO)[C@H]([Si](C)(C)c3ccc(OC)cc3)[C@H]2C)c2cc(NC(=O)[C@H](C)O)ccc21`, the composite z-score in [1] was 0.442; in [6], 0.0832; in assay [7] it was -0.0695; in the assay with Torsin-1A (Homo sapiens) [8] it was 0.923; with Torsin-1A (Homo sapiens) [9], 1.01; in assay [10], 1.46. The compound also returned a composite z-score in assay [12] of -0.0879. In addition, the z-score was -5.04 (inactive) in [2]; -0.856 (inactive) in assay [3]; 17.4 (active) in assay [4]; -0.213 (inactive) in assay [5]; 0.301 (inactive) in assay [11]; 23 (active) in assay [13]. Besides, the z-score in assay [14] was 6.92 (inactive); in assay [15] it was 0.903 (inactive); in [16], 1.62 (inactive); in [17], 0.29; in assay [18] it was -0.54 (inactive); in assay [19], 0.552 (inactive). The z-score in assay [20] is -0.335.
In the case of `COC(=O)[C@@]1(Cc2ccccc2)[C@H]2c3cc(C(=O)N(C)C)n(Cc4ccccn4)c3C[C@H]2CN1C(=O)c1ccccc1`, the composite z-score in assay [1] is 0.283; in assay [6], 2.27; in [7], 0.38; with Torsin-1A (Homo sapiens) [8], -0.208; with Torsin-1A (Homo sapiens) [9], 0.239; in [10], -0.709. In assay [12], this compound showed a composite z-score of 0.378. In addition, the z-score in assay [2] is -1.16 (inactive); in [3] it was -0.0189 (inactive); in assay [4] it was 1.73 (inactive); in assay [5] it was 1.42 (inactive); in assay [11], -1.59 (inactive); in [13], 1.32 (inactive). Further, the z-score was 0.458 (inactive) in [14]; 0.365 (inactive) in [15]; 0.544 (inactive) in [16]; -0.733 in assay [17]; 0.048 (inactive) in assay [18]; -1.87 (inactive) in assay [19]. Moreover, the z-score in assay [20] was -2.08.
In the case of `Cc1ccccc1C(O)C1C=CC2C(=O)N(C)C(=O)C2N1Nc1ccc([N+](=O)[O-])cc1[N+](=O)[O-]` (stereo not given), the composite z-score is 0.483 in assay [1]; 1.04 in [6]; 0.138 in [7]; -0.0091 with Torsin-1A (Homo sapiens) [8]; 0.94 with Torsin-1A (Homo sapiens) [9]; -0.457 in [10]. In [12], the composite z-score worked out at 0.591. Besides, the z-score in assay [2] is -0.157 (inactive); in [3] it was 0.262 (inactive); in assay [4], 0.443 (inactive); in [5], 0.57 (inactive); in assay [11] it was -1.68 (inactive); in assay [13] it was 4.34 (inactive). Also, the z-score is 1.7 (inactive) in assay [14]; 1.06 (inactive) in [15]; 0.95 (inactive) in assay [16]; -1.32 in [17]; -0.824 (inactive) in [18]; -1.23 (inactive) in assay [19]. Moreover, the z-score in assay [20] was found to be 0.487.
For the compound `O=C1O[C@H](c2ccccc2)[C@H](c2ccccc2)N2[C@H]1[C@@H](C(=O)N1CCN(c3ncccn3)CC1)[C@]1(C(=O)Nc3ccc(C#CCCO)cc31)[C@H]2c1ccccc1OCCO`, the composite z-score came out at 0.163 in assay [1]; 0.376 in assay [6]; 0.0714 in assay [7]; 0.506 with Torsin-1A (Homo sapiens) [8]; 0.686 in the assay with Torsin-1A (Homo sapiens) [9]; 0.371 in assay [10]. This compound registered a composite z-score in assay [12] of -0.012. Moreover, the z-score in assay [2] is -1.55 (inactive); in [3] it was 0.525 (inactive); in [4], 0.765 (inactive); in [5] it was -0.484 (inactive); in assay [11], 0.313 (inactive); in assay [13] it was 2.7 (inactive). Besides, the z-score in assay [14] is 1.55 (inactive); in assay [15], 0.561 (inactive); in assay [16], 0.657 (inactive); in assay [17] it was -0.673; in assay [18], 1.45 (inactive); in assay [19] it was 0.492 (inactive). The z-score in assay [20] amounted to 0.333.
Consider `COCCCNC(=O)[C@@H]1c2ccccc2C(=O)N(Cc2cc(F)cc(C(F)(F)F)c2)[C@H]1c1ccc(CO)cc1`, for which the composite z-score is -0.575 in assay [1]; -0.716 in [6]; -0.264 in assay [7]; -2.22 in the assay with Torsin-1A (Homo sapiens) [8]; -0.0932 with Torsin-1A (Homo sapiens) [9]; -0.508 in assay [10]. This compound also registered a composite z-score in assay [12] of -0.25. For the same compound, the z-score in assay [2] is -0.016 (inactive); in [3] it was -0.043 (inactive); in assay [4] it was 0.944 (inactive); in [5] it was -0.224 (inactive); in assay [11], -0.0134 (inactive); in [13] it was 1.49 (inactive). Besides, the z-score in assay [14] is 0.35 (inactive); in assay [15], 0.62 (inactive); in assay [16], 0.0592 (inactive); in assay [17], -0.731; in [18], 0.193 (inactive); in assay [19], 0.401 (inactive). The z-score in assay [20] turned out to be 0.774.
